# According to PubChem BioAssay:
# Active and inactive are the calls of the source. Unless noted, how the calls were made is not given here.
# How the values were obtained:
# [1] = test system: Wnt5a (protein binding on small-molecule microarray); test: Wnt5a binders on small-molecule microarray, primary screen, biophysical, 635/667 nm fluorescence (AID 1142); conditions: 635 nm fluorescence, higher = more signal;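 further: fluorescence read at 667 nm with signal to noise per printed feature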
# [2] = cell viability in Huh7 cells, primary screen, cytotoxicity control for HCV replication inhibitor project, CellTiter-Glo luminescence, basal, 48 h (AID 1143); conditions: Huh7 HCV replicon, higher = more signal, called active from +8 up or from −8 down;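 further: Huh7 hepatoma cells carrying a hepatitis C replication reporter with no stimulus; test concentration not given here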
# [3] = P. aeruginosa biofilm formation inhibitors, primary screen, PAO1 strain, BacTiter-Glo luminescence, LB-PBS (AID 1144); conditions: 12 h, higher = more signal
# [4] = CREB reporter modulators without forskolin, primary screen, cell-based, PC12, CRE-LacZ reporter, unstimulated (AID 1145); conditions: no forskolin, luminescence, 4.5 h, higher = more signal, called active from +8 up or from −8 down
# [5] = CREB reporter modulators under forskolin, primary screen, cell-based, PC12, CRE-LacZ reporter, forskolin-stimulated (AID 1146); conditions: luminescence, 4.5 h, higher = more signal, called active from +8 up or from −8 down;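 further: PC12 cells with 6xCRE LacZ reporter stimulated by forskolin 10 µM; beta-galactosidase reporter signal reflecting CREB driven transcription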
# [6] = target: Streptavidin (Streptomyces avidinii) (UniProt P22629); test: streptavidin binders on small-molecule microarray, primary screen, artefact control for SMM compound annotation, biophysical, 635/667 nm fluorescence (AID 1147); conditions: streptavidin binding, higher = more signal;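 further: signal reflects streptavidin binding to arrayed compounds as a control protein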
# [7] = small-molecule binders of probe aInhba, primary screen, biochemical, small-molecule microarray, 635/667 nm fluorescence (AID 1148); conditions: higher = more signal;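 further: score merges 667nm spot fluorescence with signal-to-noise for antibody binding to printed compounds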
# Torsin-1A (Homo sapiens) [8] = target: Torsin-1A (Homo sapiens) (UniProt O14656); test: torsin A binders from cell lysate, primary screen, small-molecule microarray, wild-type, 635/667 nm (AID 1149); conditions: COS7 hTOR1A-WT lysate, 635 nm fluorescence, higher = more signal
# Torsin-1A (Homo sapiens) [9] = target: Torsin-1A (Homo sapiens) (UniProt O14656); test: small-molecule binders of mutant TOR1A in lysate, primary screen, cell lysate, small-molecule microarray, COS7 lysate, 635/667 nm fluorescence (AID 1150); conditions: COS7 hTOR1A mutant lysate, 635 nm fluorescence, higher = more signal;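 further: score pools 667 nm emission and signal to noise measuring lysate protein binding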
# [10] = test system: Sonic hedgehog protein (Shh); test: small-molecule binders of Shh protein, primary screen, biochemical, small-molecule microarray, 635/667 nm fluorescence (AID 1151); conditions: small-molecule microarray binding, 635 nm fluorescence; higher = more signal;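 further: Shh protein binding to compounds spotted on small-molecule microarray slides; score combines spot fluorescence intensity with signal-to-noise across triplicate slides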
# [11] = E. coli DRC41 culture turbidity changes, primary screen, E. coli filamentation inducer project, strain DRC41, OD650, 48 h (AID 1152);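 further: E. coli MC1000 strain DRC41 lacking acrAB efflux pump and sulA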; conditions: E. coli DRC41 (acrAB sulA), higher = more signal, called active from +8 up or from −8 down
# [12] = small-molecule binders of probe aLefty1, primary screen, biochemical, small-molecule microarray, 635/667 nm fluorescence (AID 1153); conditions: higher = more signal;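 further: score merges spot fluorescence with signal-to-noise ratio from the scanned slide images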
# [13] = PSAC antagonists in infected red cells, primary screen, cell-based, P. falciparum Indochina, OD700, 1 h (AID 1154); conditions: P. falciparum Indochina infected RBC osmotic lysis, higher = more signal, called active from +8 up or from −8 down
# [14] = PSAC antagonists in infected red cells, primary screen, cell-based, P. falciparum Indochina, OD700, 2 h (AID 1155);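 further: lysis reports solute entry through the parasite surface anion channel PSAC; channel blockers reduce lysis of infected cells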; conditions: P. falciparum Indochina infected erythrocytes, osmotic lysis OD700; higher = more signal, called active from +8 up or from −8 down
# [15] = osmotic lysis modulators in infected erythrocytes, primary screen, PSAC antagonist project, cell-based, P. falciparum Indochina, OD700, 3 h (AID 1156); conditions: higher = more signal, called active from +8 up or from −8 down
# [16] = PSAC antagonists in infected red cells, primary screen, cell-based, P. falciparum Indochina, OD700, 18 h (AID 1157); conditions: P. falciparum Indochina infected erythrocytes, osmotic lysis OD700, 18 h; higher = more signal, called active from +8 up or from −8 down
# [17] = modulators of S6 phosphorylation in cells, primary screen, cell-based, A549, cytoblot, luminescence, serum-stimulated (AID 1158); conditions: A549 phospho-S6 cytoblot, 5 h, higher = more signal;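 further: serum-stimulated A549 lung adenocarcinoma cells; signal is phosphorylated S6 detected by cytoblot immunostaining with HRP secondary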
# [18] = target: NADPH oxidase 2 (Homo sapiens) (UniProt P04839); test: NOX2-dependent H2O2 signal modulators, primary screen, NOX inhibitor project, cell-based, HEK293-NOX2, PMA-stimulated, Amplex Red fluorescence (AID 1159); conditions: 45 min, higher = more signal, called active from +8 up or from −8 down; further: test concentration not given here
# [19] = target: NADPH oxidase 4 (Homo sapiens) (UniProt Q9NPH5); test: NOX4-dependent H2O2 signal modulators, primary screen, NOX inhibitor project, cell-based, HEK293-NOX4, tetracycline-induced, Amplex Red fluorescence (AID 1160); conditions: 45 min, higher = more signal, called active from +8 up or from −8 down
# [20] = target: NADPH oxidase 5 (Homo sapiens) (UniProt Q96PH1); test: NOX5-dependent H2O2 signal modulators, primary screen, NOX inhibitor project, cell-based, HEK293-NOX5, Amplex Red fluorescence (AID 1161); conditions: HEK293-NOX5, ionomycin, 45 min, higher = more signal
# NADPH oxidase 5 (Homo sapiens), sequence (Q96PH1 whole entry, looked up): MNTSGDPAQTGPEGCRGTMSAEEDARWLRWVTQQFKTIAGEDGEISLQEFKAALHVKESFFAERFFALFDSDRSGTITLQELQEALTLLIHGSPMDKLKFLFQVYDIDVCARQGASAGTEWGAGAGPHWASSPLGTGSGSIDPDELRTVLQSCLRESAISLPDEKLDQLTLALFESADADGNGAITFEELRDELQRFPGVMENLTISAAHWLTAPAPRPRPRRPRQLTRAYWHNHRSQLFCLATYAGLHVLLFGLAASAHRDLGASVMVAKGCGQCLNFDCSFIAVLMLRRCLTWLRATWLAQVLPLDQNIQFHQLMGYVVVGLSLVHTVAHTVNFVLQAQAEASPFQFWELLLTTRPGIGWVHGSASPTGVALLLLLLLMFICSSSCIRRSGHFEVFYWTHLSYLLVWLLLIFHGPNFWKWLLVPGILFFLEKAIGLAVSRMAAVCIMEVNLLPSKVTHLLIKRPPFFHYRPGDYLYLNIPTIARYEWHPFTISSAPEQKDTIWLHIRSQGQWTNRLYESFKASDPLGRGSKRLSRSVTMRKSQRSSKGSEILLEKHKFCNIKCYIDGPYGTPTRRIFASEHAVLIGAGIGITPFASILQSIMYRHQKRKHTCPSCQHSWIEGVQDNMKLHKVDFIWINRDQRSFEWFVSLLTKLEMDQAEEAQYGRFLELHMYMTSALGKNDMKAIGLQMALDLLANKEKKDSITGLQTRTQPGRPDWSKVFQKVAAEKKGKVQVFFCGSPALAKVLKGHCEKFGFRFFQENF
# NADPH oxidase 4 (Homo sapiens), sequence (Q9NPH5 whole entry, looked up): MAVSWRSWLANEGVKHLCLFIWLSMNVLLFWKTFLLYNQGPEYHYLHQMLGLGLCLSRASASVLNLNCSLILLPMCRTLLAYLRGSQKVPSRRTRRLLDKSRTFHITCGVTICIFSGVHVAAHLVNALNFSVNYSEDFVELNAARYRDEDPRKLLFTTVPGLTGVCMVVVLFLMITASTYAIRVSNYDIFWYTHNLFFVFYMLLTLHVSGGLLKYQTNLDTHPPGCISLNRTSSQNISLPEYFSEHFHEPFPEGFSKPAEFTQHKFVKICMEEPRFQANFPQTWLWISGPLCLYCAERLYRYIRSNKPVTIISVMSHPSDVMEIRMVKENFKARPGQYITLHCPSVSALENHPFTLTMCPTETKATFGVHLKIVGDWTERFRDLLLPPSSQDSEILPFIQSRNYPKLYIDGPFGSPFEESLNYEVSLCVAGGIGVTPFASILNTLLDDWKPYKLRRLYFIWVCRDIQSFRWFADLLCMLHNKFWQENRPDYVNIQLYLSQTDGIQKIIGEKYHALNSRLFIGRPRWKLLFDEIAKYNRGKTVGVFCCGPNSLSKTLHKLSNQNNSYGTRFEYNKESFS
# Torsin-1A (Homo sapiens), sequence (O14656 whole entry, looked up): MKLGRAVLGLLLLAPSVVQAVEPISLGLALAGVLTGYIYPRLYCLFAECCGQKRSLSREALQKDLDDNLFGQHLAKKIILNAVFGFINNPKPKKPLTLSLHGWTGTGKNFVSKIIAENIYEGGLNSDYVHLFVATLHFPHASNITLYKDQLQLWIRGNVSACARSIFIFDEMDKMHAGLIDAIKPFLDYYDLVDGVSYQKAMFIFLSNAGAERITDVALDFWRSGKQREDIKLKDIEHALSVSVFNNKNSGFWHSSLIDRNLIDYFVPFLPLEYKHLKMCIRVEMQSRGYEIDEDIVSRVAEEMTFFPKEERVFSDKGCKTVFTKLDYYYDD
# Streptavidin (Streptomyces avidinii), sequence (P22629 whole entry, looked up): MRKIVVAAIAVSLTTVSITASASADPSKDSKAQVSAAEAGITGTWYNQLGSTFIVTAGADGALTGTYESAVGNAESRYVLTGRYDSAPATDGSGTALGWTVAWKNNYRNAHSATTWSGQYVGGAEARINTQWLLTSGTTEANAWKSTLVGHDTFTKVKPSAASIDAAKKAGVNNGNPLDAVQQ
# NADPH oxidase 2 (Homo sapiens), sequence (P04839 whole entry, looked up): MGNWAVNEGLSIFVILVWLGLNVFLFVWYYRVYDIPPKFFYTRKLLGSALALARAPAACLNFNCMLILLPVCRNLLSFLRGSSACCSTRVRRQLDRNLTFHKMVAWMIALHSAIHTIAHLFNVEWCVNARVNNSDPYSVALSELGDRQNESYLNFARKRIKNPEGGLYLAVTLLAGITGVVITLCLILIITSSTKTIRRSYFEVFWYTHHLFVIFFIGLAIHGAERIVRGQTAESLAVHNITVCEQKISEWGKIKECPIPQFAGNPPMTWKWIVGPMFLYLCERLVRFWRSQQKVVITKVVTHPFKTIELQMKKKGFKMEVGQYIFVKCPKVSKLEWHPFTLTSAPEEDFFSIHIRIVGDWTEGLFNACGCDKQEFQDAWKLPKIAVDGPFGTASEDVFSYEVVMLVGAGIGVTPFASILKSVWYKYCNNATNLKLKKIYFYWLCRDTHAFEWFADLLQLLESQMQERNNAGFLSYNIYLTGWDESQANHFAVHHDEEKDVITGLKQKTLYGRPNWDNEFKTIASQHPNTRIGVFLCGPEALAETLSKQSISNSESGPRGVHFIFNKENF
SMILES,composite z-score [1],z-score [2],z-score [3],z-score [4],z-score [5],composite z-score [6],composite z-score [7],composite z-score (Torsin-1A (Homo sapiens) [8]),composite z-score (Torsin-1A (Homo sapiens) [9]),composite z-score [10],z-score [11],composite z-score [12],z-score [13],z-score [14],z-score [15],z-score [16],z-score [17],z-score [18],z-score [19],z-score [20]
CC(C)C[C@H]1NC(=O)[C@@]23C(=O)N[C@@H](Cc4ccccc4)C2[C@H](C)[C@@]2(C)O[C@H]2C3/C=C/C/C=C\CNC(=O)[C@H](Cc2ccccc2)NC1=O (stereo not given in full),0.234,-0.73 (inactive),-0.137 (inactive),-0.416 (inactive),-0.862 (inactive),-0.279,-0.0189,0.839,0.716,2.06,-0.0044 (inactive),0.0999,2.14 (inactive),-0.0365 (inactive),1.58 (inactive),0.207 (inactive),-0.175,0.845 (inactive),-0.847 (inactive),0.971
CCOc1cc(C(O)C2C=CC3C(=O)N(c4ccccc4)C(=O)C3N2Nc2ccccc2)ccc1O (stereo not given),-0.206,0.318 (inactive),-0.802 (inactive),2.15 (inactive),0.838 (inactive),0.0572,-0.128,-0.577,1.66,-0.14,-0.39 (inactive),-0.103,6.39 (inactive),1.31 (inactive),-0.343 (inactive),0.949 (inactive),-0.883,-1.19 (inactive),-1.37 (inactive),-2.34
COc1ccc(C(O)C2C=CC3C(=O)NC(=O)C3N2Nc2ccccn2)cc1 (stereo not given),0.273,1.06 (inactive),-0.727 (inactive),-0.329 (inactive),-0.239 (inactive),-0.0335,0.0659,0.21,0.353,0.3,-0.416 (inactive),0.0622,0.539 (inactive),0.874 (inactive),-0.079 (inactive),0.778 (inactive),-0.449,-0.755 (inactive),-2.56 (inactive),-1.99
COC(=O)[C@@]1(Cc2ccc(OC)cc2)[C@H]2c3cc(C(=O)N4CCCC4)n(Cc4ccsc4Br)c3C[C@H]2CN1C(=O)c1ccccc1,0.0185,-3.29 (inactive),0.674 (inactive),1.72 (inactive),46.9 (active),0.161,0.19,-0.34,0.185,-0.658,-0.68 (inactive),0.0429,0.538 (inactive),-0.155 (inactive),0.0114 (inactive),0.469 (inactive),0.0613,0.289 (inactive),-0.137 (inactive),-1.24
COc1ccc(C(=O)Nc2ccc(CN3C(=O)[C@@]4(O[C@@H](CC(=O)N5CCC[C@H]5CO)[C@H]([Si](C)(C)c5ccc(OC)cc5)[C@H]4C)c4ccccc43)cc2)cc1,0.553,-1.38 (inactive),-1.34 (inactive),1.88 (inactive),-0.0184 (inactive),0.648,0.0074,0.826,0.797,1.66,0.482 (inactive),0.138,5.52 (inactive),1.06 (inactive),0.146 (inactive),0.77 (inactive),0.363,1.21 (inactive),1.23 (inactive),4.5
COCCOC(=O)N1C(=O)[C@@]2(c3cc(C#CC4=CCCCC4)ccc31)[C@H](c1ccc(O)cc1)N1[C@H](c3ccccc3)[C@H](c3ccccc3)OC(=O)[C@H]1[C@@H]2C(N)=O,0.824,-1.83 (inactive),-0.591 (inactive),0.0695 (inactive),0.124 (inactive),0.17,-0.598,0.0873,0.522,2.07,-0.623 (inactive),-0.523,2.57 (inactive),-0.403 (inactive),0.193 (inactive),-0.104 (inactive),-0.0587,0.823 (inactive),0.748 (inactive),1.03
O=C1OCCC/C=C\[C@H]2OC34C=CCN(Cn5nnc6ccccc65)C(=O)[C@H]3N(CCO)C(=O)[C@@H]4C12 (stereo not given in full),-0.212,-0.363 (inactive),-2.05 (inactive),-1.58 (inactive),-0.713 (inactive),-0.712,0.8,-2.75,-1.23,-0.533,1.8 (inactive),0.16,1.55 (inactive),0.299 (inactive),0.292 (inactive),0.335 (inactive),1.64,1.41 (inactive),0.409 (inactive),1.92
C=CCOC(=O)[C@@H]1[C@H]2C(=O)O[C@H](c3ccccc3)[C@H](c3ccccc3)N2[C@H](c2ccc(OCCOC(=O)[C@@H]3C[C@@H]4C(=O)N5CCC[C@H]5C(=O)N4[C@@H]3c3ccc(O)cc3)cc2)[C@@]12C(=O)Nc1ccc(I)cc12,0.0017,-1.51 (inactive),-1.72 (inactive),-1.48 (inactive),-1.75 (inactive),1.11,-0.101,0.711,0.878,1.82,2.52 (inactive),0.365,2.19 (inactive),0.727 (inactive),2.43 (inactive),-1.31 (inactive),3.17,1.32 (inactive),0.808 (inactive),1.69
